Tgondii IFNg: T. gondii growth inhibition with IFN-gamma, primary screen, cell-based; activity change, negative = inhibition, % (concentration not given with the values); Toxoplasma gondii growth in IFN-gamma-treated host cells; active compounds read low; 3.8% of 69,000 active; AID 1259416, 2018; in the data active = activity change below about -70%, passing the limit was not always enough;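 note: host cells are HeLa cells infected with Toxoplasma gondii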
* = called active by the depositor; i = inactive; ! = a repeat was not active. The sample as a whole holds a higher share of hits than the screen did.

SMILES | Tgondii IFNg
Cn1cc(S(=O)(=O)N2CCN(Cc3ccccc3Cl)CC2)c(=O)n(C)c1=O | 24
COCCN1C(=O)CCc2cc(NS(=O)(=O)c3ccc(CC(C)C)cc3)ccc21 | -79*
CN(Cc1ccccn1)C(=O)c1cc(-c2cnc(-c3cccc(F)c3)nc2)cn1C | 170
CCn1c(CC2CCN(C(=O)C(C)Cn3cccn3)CC2)n[nH]c1=O (stereo not given) | 5
COCCN(Cc1cccs1)C(=O)c1cc(=O)n(C)c(=O)n1C | 2
CC(=O)Nc1ccc(S(=O)(=O)Nc2nc3ccccc3nc2Nc2ccc(C)cc2)cc1 | -30
CC(C)(C)c1ccc(C(=O)CCCN2CCC(OC(c3ccccc3)c3ccccc3)CC2)cc1 | -86*
CCCCN1CCC(O)(c2cnc(OC)nc2OC)CC1 | -22
O=C(c1ccccc1Br)N1CCc2c([nH]c3ccccc23)C1c1ccc(Cl)cc1 (stereo not given) | 358
Cc1ccc2c(c1)NC1(CCN(S(=O)(=O)c3ccc4c(c3)CCCC4)CC1)c1cccn1-2 | 18
Cn1c(CN2CCOCC2)nnc1SCC(=O)Nc1nnc(-c2ccccc2)s1 | 125
CSc1sc(-c2nc(C)cs2)c(C)c1-c1ccn[nH]1 | -86*
Cn1c(Br)nc2ccccc21 | 11
Cc1cc(C)c(NC(=O)C(=O)NCCc2sc(-c3cccc(F)c3)nc2C)c(C)c1 | 27
Cc1cc2c(cc3c(=O)n(CCC#N)nc(C)n32)s1 | -91*
O=c1[nH]c(Cc2ccccc2)nc2c1C1(CCCCC1)Cc1ccccc1-2 | -3
O=C(NC1CCN(Cc2ccccc2)CC1)c1csc(-c2ccc(N3CCCC3)nc2)n1 | -85*
Cc1cccc(S(=O)(=O)N2CCc3nc(-c4ccccc4)sc3C2)c1 | -9
Cc1ccc(CSc2nnc3c(n2)[nH]c2ccc(Br)cc23)cc1 | -80*
COc1ccc2c(c1)NC1(CCN(C(=O)c3ccc(OC)c(OC)c3)CC1)c1cccn1-2 | 58
CC(C)Cc1noc(C2CCCN(C(=O)c3c(O)cccc3O)C2)n1 (stereo not given) | 7
Cc1[nH]cnc1C(=O)N1CCCC(O)(CN(C)C)C1 (stereo not given) | 25
CS(=O)(=O)N1CCOC2(CCCN(c3ccccn3)C2)C1 (stereo not given) | -45
CC(C)CNC(=O)C1Cn2ccnc2C2(CCN(S(C)(=O)=O)CC2)O1 (stereo not given) | -4
CCCCSC(=S)NC1CCS(=O)(=O)C1 (stereo not given) | 4
SMILES | Tgondii IFNg
CC(C)Oc1ccc2c(=O)c(-c3ccccc3)coc2c1 | 431
O=C(NC12CC3CC(CC(C3)C1)C2)c1cccnc1 | 6
N#Cc1c(N2C(=O)C3C4c5ccccc5C(c5ccccc54)C3C2=O)sc2c1CCC2 (stereo not given) | -79*
CCCNc1nc(-c2nnc(-c3cccc(C)c3)o2)nc2ccccc12 | -98*
Cc1ccc(C(=O)NCCc2sc(-c3cccc(F)c3)nc2C)cc1 | -1
COc1cccc(-c2ccc3c(c2)O[C@@H](CN(C)Cc2cccnc2)[C@@H](C)CN([C@@H](C)CO)S3(=O)=O)c1 | -55
C[C@H](Cn1nnc2ccccc21)NC(=O)c1cc(C(C)(C)C)nn1C | 2
CC(C)N1CCOCC2(CN(C(=O)c3cccn3C)CCO2)C1 (stereo not given) | -23
CNC(=O)[C@H]1C[C@@H]2CN(c3ncc(F)cn3)C[C@H]1O2 | -69
Cc1oc(C2CCN(C(=O)c3ccsc3)CC2)nc1C(=O)N1CCCCC1 | -13
COc1cccc(NC(=O)CN2C(=O)CCc3cc(S(=O)(=O)N4CCC(C)CC4)ccc32)c1 | -41
CCc1ccc2oc(=O)cc(CN3CCC(C)CC3)c2c1 | 16
Cc1noc(C)c1S(=O)(=O)N(C)C[C@H]1OCCCC[C@@H](C)Oc2ccc(NC(=O)CCC(F)(F)F)cc2C(=O)N([C@@H](C)CO)C[C@H]1C | 21
CN(C)C(=O)COCc1nnn2c1CN(C1CCOCC1)CCC2 | 2
O=C(NCCc1csc(-c2ccc(F)cc2)n1)c1ccccc1F | -70
CCc1csc(CNC2CCN(CC(C)C)CC2)n1 | 0
CNC(=O)COC1COC2(CCN(C(=O)C3CCCO3)C2)C1 (stereo not given) | 59
Cc1nn(Cc2nc(-c3ccc(NC(=O)c4ccccc4)cc3)oc2C)c(C)c1C | -93*
CS(=O)(=O)N1CCC(C(=O)N2C3CCC2CC(c2ccc(F)cc2)C3)CC1 (stereo not given) | -4
CN1CCC2(CCOCC2NC(=O)c2ccccc2)CC1 (stereo not given) | -1
CCCOCC1CCN(C(=O)c2ccc3c(c2)C(=O)N(CCC)C3=O)C1 (stereo not given) | 3
CCC(C(=O)N1CCC2(CC1)Nc1ccc(Cl)cc1-n1cccc12)c1ccccc1 (stereo not given) | -128*
CNC(=O)C1Cn2ccnc2C2(CCN(CC3CCOCC3)CC2)O1 (stereo not given) | 0
O=C(NCc1noc(C2CCCC2)n1)C(=O)c1ccco1 | 2
CCOc1cc(CCC(=O)N2CCc3[nH]c4c(Cl)cccc4c3C2)on1 | 40
SMILES | Tgondii IFNg
COc1ccc(-c2ccccc2C(N)=O)cc1Cl | 7
Cc1cccc(-c2nc(CSc3nc4c(=O)[nH]cnc4n3-c3ccccc3)c(C)o2)c1 | -110*
Cc1ccc(Nc2nc(C(=O)Nc3cccc(C)c3)nc3ccccc23)cc1 | -64
CCOc1ccc(CC(=O)NCCc2csc(-c3ccc(C)cc3)n2)cc1 | 403
CCOc1ccccc1NC(=O)c1nnn(Cc2nc(-c3cccc(OC)c3OC)oc2C)c1C | -79*
Cc1cccc(C(=O)N2CCC3(CC2)CN(c2ncccn2)CC32CCN(C)C2=O)n1 (stereo not given) | 14
CCOc1ccc(NC(=O)Cn2c(=O)cc(-c3nc(C)no3)c3ccccc32)cc1 | 21
COc1ccc(NC(=O)N2CCOCC2)cc1 | 33
Cc1ccc(NC(=O)CC(=O)N(C)CCN2CCCCCC2)c(C)c1 | 20
Cc1nn2c(C3CCCN(C(=O)OC(C)(C)C)C3)ccnc2c1-c1cccs1 (stereo not given) | -77*
CCOc1cc(CCC(=O)Nc2n[nH]c(CC)n2)on1 | 39
Cc1ccc(-c2nnc(-c3nc(NCc4ccccc4F)c4ccccc4n3)o2)cc1 | 66
Cc1ccc(NC(=O)N2CCC3(CCC(C(=O)N(C)C)O3)C(C)C2)cc1 (stereo not given) | 55
CCCNC(=O)N(C)C[C@@H]1Oc2cc(C#C[C@H](C)O)ccc2S(=O)(=O)N([C@H](C)CO)C[C@H]1C | -70
CC1Cc2cc(CN(C)C(=O)CCS(=O)(=O)c3cccc4cccnc34)ccc2O1 (stereo not given) | -26
O=C(Cn1ncc2c(N3CCN(c4ccccn4)CC3)ncnc21)NCc1ccc(F)cc1 | -100*
COc1cc2c(=O)oc(-c3cccnc3Oc3ccccc3)nc2c(OC)c1OC | 22
CCCN1C[C@H](C)[C@@H](OC)CN(C)C(=O)c2cc(NC(=O)C3CCC3)ccc2OC[C@@H]1C | 7
Cc1ccc(S(=O)(=O)N2CCC3(CCCN(Cc4c(C)noc4C)C3)C2)cc1 (stereo not given) | -15
O=C(NCCc1c[nH]c2ccccc12)c1cc(-c2cccnc2)nc2ccccc12 | 1
CC1CCN(c2ncnc3c2cnn3CC(=O)NCc2ccccc2Cl)CC1 | -95*
CS(=O)(=O)c1cccc(C(=O)Oc2ccccc2)c1 | -32

From PubChem BioAssay
